Most compounds without a hit are left out; they make up all but 0.38% or so of the library.
Eya2 phos inh = qHTS Assay for Inhibitors of the Phosphatase Activity of Eya2. Protein phosphatase EYA2 (Homo sapiens), O00167. recombinant Eya2, OMFP fluorescence dephosphorylation (OMFP is methylfluorescein phosphate). Potency, µM (highest dose often 76.9 µM), for the others: at the top dose activity, negative = inhibition, hits mostly inhibitors. 0.006% of 330,000 active. AID 488837, 2010; note: potency is the fitted concentration of half-maximal effect; % is set by controls: 0 for no effect and ±100 for the full control effect
Target sequence (O00167 whole entry, looked up): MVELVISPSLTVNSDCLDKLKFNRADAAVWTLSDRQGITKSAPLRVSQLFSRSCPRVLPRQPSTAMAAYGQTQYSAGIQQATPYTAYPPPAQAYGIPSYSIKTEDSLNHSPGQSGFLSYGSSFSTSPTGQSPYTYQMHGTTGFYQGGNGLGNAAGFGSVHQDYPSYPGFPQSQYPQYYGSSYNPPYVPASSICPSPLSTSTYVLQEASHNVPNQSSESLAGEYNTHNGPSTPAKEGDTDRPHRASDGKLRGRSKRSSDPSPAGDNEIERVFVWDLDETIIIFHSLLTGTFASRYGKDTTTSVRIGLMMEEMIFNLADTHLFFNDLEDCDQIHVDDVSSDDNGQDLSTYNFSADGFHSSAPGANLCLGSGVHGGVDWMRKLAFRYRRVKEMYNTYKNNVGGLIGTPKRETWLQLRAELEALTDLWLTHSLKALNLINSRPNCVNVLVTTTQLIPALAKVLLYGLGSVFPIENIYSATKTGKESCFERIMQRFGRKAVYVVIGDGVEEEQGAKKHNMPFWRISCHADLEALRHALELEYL
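Eya2 protein (added as 0.2 uM solution) was preincubated with compound for 10 min at ambient temperature in 50 mM HEPES pH 7.5, 50 mM NaCl, 5 uM MgCl2, 0.05% BSA, 1 mM DTT. OMFP (added at 50 uM) then reacted 10 min; fluorescence read at 485/525 nm.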
TSHR antagonist = Antagonists of the Thyroid Stimulating Hormone Receptor: HTS campaign; Thyrotropin receptor (Homo sapiens), P16473; TSHR-expressing cells, TSH-stimulated cAMP HTRF, 2 h; active compounds read low; activity change, negative = inhibition, % at 11.5 µM; 0.2% of 330,000 active;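 active = activity change below a set negative limit, meaning inhibition stronger than a set level, cut at about -70% in these data; inconclusive = activity change between two set negative limits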; note: % is set by controls: 0 for no effect and ±100 for the full control effect
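Antagonism was scored as loss of TSH-driven cAMP in TSHR cells, stimulated with 4nM TSH (EC80) for 2 hours at 37 deg C and detected by homogeneous HTRF competition immunoassay.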
TexasRed fluor = Total Fluorescence Counterscreen for Inhibitors of the Interaction of Thyroid Hormone Receptor and Steroid Receptor Coregulator 2; TRb/SRC2 Texas Red total fluorescence interference; Potency, µM (titrated, usually from 106 µM), without a hit: top-dose fluorescence change, negative = quenching; 0.29% of 280,000 active; active = well fitted curve in either direction with a large enough effect; inconclusive = small, poorly fitted or top-dose-only effect; note: potency is the fitted concentration of half-maximal effect; % is set by controls: 0 for no effect and ±100 for the full control effect
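Flags fluorescent or light-absorbing compounds by total fluorescence, S + 2P, at 555 nm excitation and 632 nm emission. Mixture: 20 nM Texas Red SRC2 peptide, 0.6 uM human TRb LBD, 1 uM T3, 5% DMSO; compound exposure 5 h at ambient temperature.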
USP2a block = qHTS Assay for Inhibitors of Ubiquitin-specific Protease USP2a Using CHOP2 as the Reporter; AID 463254, 2010; USP2 core, Ub-CHOP2 coupled fluorogenic reporter, 485/531; Potency, µM (top dose mostly 38.3 µM), inactives show top-dose activity change, negative = inhibition, hits mostly inhibitors; Ubiquitin carboxyl-terminal hydrolase 2 (Homo sapiens), O75604; 0.01% of 330,000 active;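 note: potency is the fitted concentration of half-maximal effect; plate controls were DMSO wells for no effect and full inhibition by NEM control for full effect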
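USP2 core (10nM final) preincubated 30min RT with compound in 20mM Tris-HCl pH 8.0, 2mM CaCl2, 2mM beta-mercaptoethanol, 0.05% CHAPS; 25nM Ub-CHOP2 plus 25nM reporter substrate added, fluorescence (Ex485/Em531) read after 60min.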
TRb SRC2 PPI = qHTS for Inhibitors of the Interaction of Thyroid Hormone Receptor and Steroid Receptor Coregulator 2. TRbeta-SRC2 peptide binding, fluorescence polarization; receptor liganded with 1 µM T3. Potency, µM (top dose mostly 106 µM), for the others: at the top dose activity change, negative = inhibition, usual class: inhibitors. 0.065% of 280,000 active. Thyroid hormone receptor beta (Homo sapiens), P10828;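 note: potency is the fitted concentration of half-maximal effect; plate controls were bound peptide for no effect and peptide without receptor for full effect; nearly all actives have a fitted effect of over 50% in size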
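Fluorescence polarization of 20 nM Texas Red SRC2 peptide (20-aa NR interaction domain) bound to 0.6 uM human TRb ligand-binding domain, with 1 uM T3, after 5 hr at ambient temperature; inhibition seen as decreased polarization.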
CBFb RUNX1 block = qHTS Assay for Compounds Blocking the Interaction Between CBF-beta and RUNX1 for the Treatment of Acute Myeloid Leukemia. AlphaScreen CBFb-His/RUNX1-biotin binding, biochemical. Potency, µM (doses to about 59.8 µM), for the others: top-dose activity, negative = inhibition, most hits filed as inhibitors. 230,000 tested, under 10 active; note: % of control where 0% means no effect
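Read-out: AlphaScreen. Format: His-CBF-beta with biotinylated RUNX1 (30 nM each) preincubated 20 min, compound 15 min, Ni-chelate plus streptavidin beads 90 min; room temperature throughout.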
The depositor's hits bear a star; ! = repeats disagree; [ ] = remark or other dose. Unless noted, calls come from the whole dose curve; as a rule, active = well fitted curve in the direction sought with a large enough effect; inconclusive = small, poorly fitted or top-dose-only effect, or another doubt; inactive = no such curve, though single readings can be large; an effect the other way counts as inactive or inconclusive.

COc1cc(N=C2C(=O)N3c4c(cccc42)C(C)=CC3(C)C)cc(OC)c1 was read as Eya2 phos inh -3.0%, TSHR antagonist -3.1, TexasRed fluor -1.4%, USP2a block 0.3%, TRb SRC2 PPI 2.6% and CBFb RUNX1 block 1.4%.
For CSc1nc(N)nc(SCC(=O)Nc2cccc(F)c2)c1C#N the results were Eya2 phos inh 2.4%, TSHR antagonist -14.5, TexasRed fluor 1.26µM*[quencher], USP2a block 2.1%, TRb SRC2 PPI inconclusive and CBFb RUNX1 block -3.4%.
CCS(=O)(=O)Nc1ccc(-c2cc(-c3ccccc3)c3cc(C)ccc3n2)cc1 was read as Eya2 phos inh -3.2%, TSHR antagonist 36.3, TexasRed fluor 0.141µM*[quencher], USP2a block -15.7%, TRb SRC2 PPI -14.6%[53 µM] and CBFb RUNX1 block -3.2%.
`CCc1nn2c(-c3ccccc3OC)ccnc2c1-c1ccc(F)cc1` gave TexasRed fluor 8.91µM*[quencher] and TRb SRC2 PPI -9.3%.
`Cc1ccc2c(c1)N(CC(=O)NCc1ccccc1Br)C(=O)c1cccnc1O2` gave TexasRed fluor -0.4% and TRb SRC2 PPI 2.6%.
For Cc1cccc(N2CCN(C(=O)C3CCN(c4ncnc5c4nc4n5CCCCC4)CC3)CC2C)c1 (stereo not given) the results were Eya2 phos inh -1.1%, TSHR antagonist -28.0, TexasRed fluor 20µM*[quencher], USP2a block -5.8% and TRb SRC2 PPI -5.9%.
For O=C(NC(Nc1nc2ccc([N+](=O)[O-])cc2s1)(C(F)(F)F)C(F)(F)F)c1ccccc1Cl the results were Eya2 phos inh -11.0%, TSHR antagonist -83.2*, TexasRed fluor -2.8%, USP2a block 3.3%, TRb SRC2 PPI -4.8% and CBFb RUNX1 block -11.3%.
Cc1ccccc1NS(=O)(=O)c1ccc(Br)s1 was read as TexasRed fluor 112µM*[quencher] and TRb SRC2 PPI -39.5%[53 µM].
For COc1ccc(CCNC(=O)c2csc3c2CCCCC3)c(OC)c1 the results were TexasRed fluor 20µM*[quencher] and TRb SRC2 PPI -7.2%.
For O=c1[nH]c(=O)n([C@H]2C[C@@H](O)[C@@H](CO)O2)cc1C=CBr the results were Eya2 phos inh -4.6% and TSHR antagonist -6.1.
Screening CC(CNC(=O)CN1C(=O)c2cccnc2Oc2ccc(Cl)cc21)c1ccccc1 (stereo not given) returned Eya2 phos inh 1.9%, TSHR antagonist 0.4, TexasRed fluor 8.8%, USP2a block -1.3% and TRb SRC2 PPI 0.9%.
COc1ccc(-c2cn3nc(SCC(=O)Nc4ccc(C)c(Cl)c4)ccc3n2)cc1 was read as TexasRed fluor 0.6% and TRb SRC2 PPI -0.4%.
For Cc1cc(C2(c3ccc(O)c(C)c3)C(=O)Nc3ccccc32)ccc1O the results were Eya2 phos inh -8.5%, TSHR antagonist -5.4, TexasRed fluor 1.7%, USP2a block -2.8%, TRb SRC2 PPI 5.5% and CBFb RUNX1 block -6.2%.
For Cc1cccc(C)c1OCCCn1ccnc1 the results were Eya2 phos inh -12.3%, TSHR antagonist -130.0* and USP2a block 0.0%.
`COc1cccc(-c2nc(CS(=O)(=O)CC(=O)NC3CC3)c(C)o2)c1` gave Eya2 phos inh 2.2%, TSHR antagonist 1.0 and USP2a block 4.1%.
For NS(=O)(=O)c1ccc(NC(=S)NC(=O)c2ccc(-c3ccccc3)cc2)cc1 the results were Eya2 phos inh 3.8%, TSHR antagonist 18.8, TexasRed fluor 0.316µM*[quencher], USP2a block -0.2%, TRb SRC2 PPI -21.5%[53 µM] and CBFb RUNX1 block -3.9%.
`CCCCCCCCCCCC(=O)N(C)CC(=O)O` gave TexasRed fluor -0.5%[201 µM] and TRb SRC2 PPI -1.2%[201 µM].
Screening Cc1ccc(C)c(N2CCN(c3ncnc4c3nc3n4CCCC3)CC2)c1 returned TexasRed fluor 20µM*[quencher] and TRb SRC2 PPI -7.1%.
For COc1ccc(C2CC(=O)c3cc(-c4nc(-c5cccc([N+](=O)[O-])c5)cs4)c(=O)n(-c4cccc(C)c4)c3C2)cc1 (stereo not given) the results were TexasRed fluor 1.4% and TRb SRC2 PPI -5.2%.
For CCc1c(C)nc2c(OC)cccc2c1SCCC(=O)O the results were Eya2 phos inh 0.6%, TSHR antagonist 20.8, TexasRed fluor 0.794µM*[quencher], USP2a block 3.4%, TRb SRC2 PPI -23.7%[53 µM] and CBFb RUNX1 block -2.6%.
Cc1cc(O)c(CN(C)C)c2c1C(=O)/C(=C/c1ccco1)O2 was read as Eya2 phos inh 2.8%, TSHR antagonist -7.4 and USP2a block 18.3%.
COc1ccc(OC)c(-c2cc(C(=O)Nc3cc(C)n(Cc4ccc(Cl)cc4)n3)no2)c1 was read as Eya2 phos inh 24.1%, TSHR antagonist -2.1, TexasRed fluor 0.5%, USP2a block 0.6%, TRb SRC2 PPI -10.3% and CBFb RUNX1 block 4.7%.
C=CCCCCCCCCCC was read as TexasRed fluor -1.9%[201 µM] and TRb SRC2 PPI 4.0%[201 µM].
COC(=O)c1cc(-c2ccc(Br)cc2)n[nH]1 was read as Eya2 phos inh 13.6%, TSHR antagonist -2.4, TexasRed fluor 1.6%, USP2a block 1.4%, TRb SRC2 PPI 0.8% and CBFb RUNX1 block 0.4%.
Screening Cc1ccc2nc(-c3ccc(NS(C)(=O)=O)cc3)cc(-c3ccccc3)c2c1 returned Eya2 phos inh -11.8%, TSHR antagonist 23.7, USP2a block -11.9% and CBFb RUNX1 block -1.2%.
CC(NC(=O)Nc1nnc(C(F)(F)F)s1)(C(F)(F)F)C(F)(F)F was read as Eya2 phos inh -8.2%, TSHR antagonist -94.1*, TexasRed fluor -2.8%, USP2a block -3.4%, TRb SRC2 PPI 3.7% and CBFb RUNX1 block 4.9%.
For O=C=NC1CCC(CC2CCC(N=C=O)CC2)CC1 (stereo not given) the results were TexasRed fluor -0.1%[201 µM] and TRb SRC2 PPI 6.2%[201 µM].
For COC(=O)c1cc(-c2c[nH]c3ccccc23)n[nH]1 the results were Eya2 phos inh 3.2%, TSHR antagonist -85.5*, TexasRed fluor -6.0%, USP2a block 0.2%, TRb SRC2 PPI -1.6% and CBFb RUNX1 block 4.1%.
